Screening results from PubChem BioAssay.
This is a sample that favours compounds with a hit; in the whole collection about 2.4% have one here.
D2 ag-1: agonists of human D2 dopamine receptor (beta-arrestin); P14416; DiscoveRx PathHunter D2 beta-arrestin, luminescence, 90 min; 100% = 57 uM dopamine signal; activation, % (concentration not given with the values); 360,000 compounds, 0.084% hits; AID 624465; in the data active means activation above about 40%; inconclusive means between about 15% and that limit
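DiscoveRx PathHunter D2 beta-arrestin cells (2,100/well) attached overnight, then compound-stimulated 90 min at 37 C in HBSS/10 mM HEPES/0.1% Tween-20 buffer; beta-galactosidase complementation read by luminescence after 1 h at ambient temperature. Dopamine 57 uM final (EC100) as control.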
D2 antagonist: D2 dopamine receptor (human) antagonism; 340,000 compounds, 2% hits; AID 485344; inhibition, % at 10 µM; HEK293 TREx D2 cells, calcium flux, dopamine EC80; P14416; in the data active means inhibition above about 30%; inactive means below that, where a call was filed
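Compounds are added to dye-loaded, induced HEK293 T-REx cells coupled to calcium release via D2; after a 3 min kinetic read an EC80 dopamine stimulus is given and fluorescence is recorded for 3 more min.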
D2 PAM-1: positively modulates the human D2 dopamine receptor allosterically; P14416; HEK293 T-REx D2, calcium flux, EC20 dopamine potentiation; potentiation, % at 10 µM; 340,000 compounds, 0.34% hits;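 active means potentiation over 3 SD above the plate norm, cut at about 30% in these data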
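Cells plated with tetracycline inducer and held overnight at 30 C; calcium dye loaded 30–90 min at room temperature; baseline taken, compound added and read 180 s; EC20 dopamine then added and read 180 s.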
D2 ag-2: activates the human D2 dopamine receptor. 340,000 compounds, 0.53% hits. P14416. activation, % at 2 µM. HEK293 T-REx D2 cells, calcium flux agonist mode;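 active means activation over 3 SD above normal in the single-dose calcium agonist read, cut at about 30% in these data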
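Agonism scored from kinetic calcium signal (1 read/sec, 180 s) following compound pin transfer, after a 10 s baseline. Cells: HEK293 Trex line expressing inducible D2 receptor coupled to calcium, dye-loaded after overnight culture at 30 C.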
D2 PAM-2: positive allosteric modulators of human D2 dopamine receptor; P14416; DiscoveRx D2 beta-arrestin cells, luminescence, 90 min; 100% = 57 uM dopamine signal; potentiation, % (no concentration beside the values); 360,000 compounds, 0.23% hits; AID 624464; in the data active means potentiation above about 50%; inconclusive means mostly about 30% to 49%
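PathHunter D2 cells, attached overnight at 37 deg C, received compound in DMSO plus dopamine at EC20 (50 nM final) for 90 min at 37 deg C. Beta-arrestin recruitment was read as luminescence after 1 h with detection reagent at ambient temperature.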
D3 ag: confirmation of human D3 dopamine receptor agonists, beta-arrestin. Potency, µM (top dose mostly 76.9 µM), usual class: activators. AID 720506. DiscoveRx D3 beta-arrestin cells, luminescence, 90 min. shares compounds with D2 ag-2. 2,300 compounds, 4% hits; further: nearly all actives have a fitted effect of over 70% in size
Target sequence (P35462 whole entry, looked up): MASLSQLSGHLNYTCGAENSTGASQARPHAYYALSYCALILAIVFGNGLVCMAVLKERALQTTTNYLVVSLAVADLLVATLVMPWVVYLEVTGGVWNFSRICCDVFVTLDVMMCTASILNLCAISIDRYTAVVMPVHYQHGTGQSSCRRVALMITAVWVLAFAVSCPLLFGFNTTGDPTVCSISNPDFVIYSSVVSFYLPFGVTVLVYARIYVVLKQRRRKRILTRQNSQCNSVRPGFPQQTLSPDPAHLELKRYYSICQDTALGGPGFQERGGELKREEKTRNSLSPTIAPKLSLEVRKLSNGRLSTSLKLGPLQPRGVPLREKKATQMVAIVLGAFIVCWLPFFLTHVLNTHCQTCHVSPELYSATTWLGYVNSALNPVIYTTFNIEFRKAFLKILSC
D2 ag-3: counter-screen for D3 agonists: human D2 dopamine receptor agonism. Potency, µM (titrated, usually from 76.9 µM), actives largely listed as activators. 2,300 compounds, 5.9% hits. DiscoveRx PathHunter D2 beta-arrestin, luminescence, 90 min; response scale: percent relative to full dopamine signal. AID 720507. shares compounds with D2 ag-2; further: nearly all actives have a fitted effect of over 70% in size
Large screens that a line does not name were inactive (follow-up assays come after a bar, where shown). Unless noted, the call rests on the fitted dose curve; in most records, active means well fitted activation curve with a large enough effect; inconclusive means small, poorly fitted or top-dose-only effect; inactive means flat fitted curve, though single readings scatter.

NCC(O)c1cc(O)c(O)cc1F (stereo not drawn)	D2 antagonist 81, D2 ag-2 67 | D3 ag inactive | D2 ag-3 13µM
Cc1[nH]c2c(Cl)cccc2c1CCN	D2 antagonist 41 | D3 ag inactive | D2 ag-3 inactive
Cc1cccc(OC(C)C(=O)NCC2(N(C)C)CCCCC2)c1C (stereo not drawn)	none (no result: D2 ag-1, D2 antagonist, D2 PAM-2)
CC(CCc1ccccc1)NCCC#N (stereo not drawn)	D2 ag-2 77 | D3 ag inconclusive | D2 ag-3 inactive
Brc1cc2c(cc1CN1CCN(c3ccccc3)CC1)OCCO2	none
CCOC(=O)C1CCN(Cc2ccc(Cl)nc2)CC1	D2 antagonist 47, D2 ag-2 47 | D3 ag inactive | D2 ag-3 inactive
COc1ccc(CNCCc2c[nH]c3ccccc23)c(OC)c1C	D2 antagonist 33 | D3 ag inactive | D2 ag-3 inactive
Cc1ccc2scc(N3CCN(C)CC3)c(=O)c2c1	none (no result: D2 ag-1, D2 antagonist, D2 PAM-2)
CCCCc1ccc2[nH]cc(CCN)c2c1	D2 ag-2 44 | D3 ag inactive | D2 ag-3 inconclusive
CN1CC[C@@]23CCCC[C@@H]2[C@@H]1Cc1ccc(O)cc13	none (no result: D2 antagonist, D2 PAM-1, D2 ag-2)
Cc1ccc(-c2cc(-c3ccc(C)cc3)[n+](-c3ccccc3)c(-c3ccc(C)cc3)c2)cc1	D2 antagonist 49 | D3 ag inactive | D2 ag-3 inactive
COc1ccc(CN2CCN(c3ccccc3F)CC2)cc1O	none (no result: D2 antagonist, D2 PAM-1, D2 ag-2) | D3 ag inactive | D2 ag-3 inactive
O=C(CCc1nc(C2=CCN(Cc3cccc(Cl)c3)CC2)no1)Nc1ccccc1F	none (no result: D2 ag-1, D2 antagonist, D2 PAM-2)
COC(=O)C1=C(c2ccc(OCc3ccccc3)cc2)C[C@@H]2CC[C@H]1N2C(=O)NCc1ccc(F)cc1	none (no result: D2 antagonist, D2 PAM-1, D2 ag-2)
CCN(C(=O)CN1CC=C(c2ccccc2)CC1)c1c(N)n(Cc2ccccc2)c(=O)[nH]c1=O	none | D3 ag inactive | D2 ag-3 inactive
COC(=O)C1=C(c2ccc(OC(F)(F)F)cc2)C[C@@H]2CC[C@H]1N2C(=O)N1CCOCC1	none | D3 ag inactive | D2 ag-3 inactive
COC(=O)C1=C(c2ccc(OCc3ccccc3)cc2)C[C@@H]2CC[C@H]1N2C(=O)NCc1ccc(N(C)C)cc1	none | D3 ag inactive | D2 ag-3 inactive
CCCCOCCCN1C(C)=CC(=C2C(=O)NC(=S)NC2=O)C=C1C	none | D3 ag inactive | D2 ag-3 inactive
CC(C)[C@@]1(NC(=O)[C@@H]2C[C@@H]3c4cccc5[nH]cc(c45)C[C@H]3N(C)C2)O[C@@]2(O)[C@@H]3CCCN3C(=O)[C@H](Cc3ccccc3)N2C1=O	D2 antagonist 101, D2 ag-2 91 | D3 ag inactive | D2 ag-3 inconclusive
COc1cc2c(cc1OC)-c1c3c(cc4c1[C@@H](C2)N(C)CC4)OCO3	none
Cc1ccc(-n2c(/C=C/c3ccc(Br)s3)nc3ccccc3c2=O)cc1	none (no result: D2 ag-1, D2 antagonist, D2 PAM-2)
COC(=O)C1=C(c2ccc(-c3ccccc3)c(F)c2)C[C@@H]2CC[C@H]1N2C(=O)NCCO	none | D3 ag inactive | D2 ag-3 inactive
Cc1cccc(CN2CCN(Cc3ccc(Cl)cc3)CC2)c1	none
Fc1ccccc1CNCCc1c[nH]c2ccccc12	none | D3 ag inactive | D2 ag-3 inactive
CCCNC(=O)N1[C@H]2CC[C@@H]1C(C(=O)OC)=C(c1ccc(-c3ccccc3)c(F)c1)C2	none | D3 ag inactive | D2 ag-3 inconclusive
C=CCN1CCc2cccc3c2[C@H]1Cc1ccc(O)c(O)c1-3	D2 ag-1 219, D2 antagonist 89, D2 ag-2 88, D2 PAM-2 114 | D3 ag 0.02µM | D2 ag-3 0.045µM
Cc1cccc(C)c1NC1=NCCCS1	none
NC(=O)c1ccc(OCCC(O)N2CC=C(c3ccc(F)cc3)CC2)cc1 (stereo not drawn)	D2 antagonist 65, D2 ag-2 35 | D3 ag inconclusive | D2 ag-3 inconclusive
N#C/C=C/C#N	none | D3 ag inactive | D2 ag-3 inactive
Cc1cccc(CN2C(=O)CN=C(c3ccccc3Cl)c3cc(Cl)ccc32)c1	none (no result: D2 ag-1, D2 antagonist, D2 ag-2, D2 PAM-2)
CCN1CCN(Cc2cc(C(C)(C)C)c(O)c(C(C)(C)C)c2)CC1	D2 antagonist 45.9 (no result: D2 ag-1, D2 PAM-2)
COc1ccccc1N1CCN(Cc2ccc(F)cc2)CC1	D2 antagonist 76, D2 ag-2 38 | D3 ag inactive | D2 ag-3 inactive
COC(=O)C1=C(c2cc3ccccc3s2)C[C@@H]2CC[C@H]1N2C	D2 antagonist 58 | D3 ag inactive | D2 ag-3 inactive
O=C1c2ccccc2-c2c1nc1c([n+]2[O-])CCCC1	none | D3 ag inactive | D2 ag-3 inactive
CCCOc1ccc(C2SCC(=O)Nc3c2c(C)nn3-c2cccc(C)c2)cc1OC (stereo not drawn)	none (no result: D2 ag-1, D2 antagonist, D2 PAM-2)
Cc1oc(-c2ccc(Cl)cc2)nc1CN1C(=O)CN=C(c2ccccc2)c2ccccc21	none (no result: D2 ag-1, D2 antagonist, D2 ag-2, D2 PAM-2)
COc1c2c(cc3c1OCO3)CCN(C)C2	D2 antagonist 75, D2 ag-2 68 | D3 ag inconclusive | D2 ag-3 inconclusive
COc1ccc(NC(=O)CN2CC=C(c3ccccc3)CC2)cc1S(=O)(=O)N1CCOCC1	D2 ag-2 54 | D3 ag inconclusive | D2 ag-3 inactive
C[C@]12CCC3C(CC[C@H]4C[C@@H](O)CC[C@]34C)[C@H]1CC[C@H]2O (stereo partly drawn)	none (no result: D2 antagonist, D2 PAM-1, D2 ag-2)
CCCCCc1nc2ccccc2c(=O)n1-c1ccc(C)cc1	none (no result: D2 ag-1, D2 antagonist, D2 PAM-2)
Clc1ccc2c(c1)C(c1ccccc1Cl)=NCc1nnc(N3CCN(CCOc4ccccc4)CC3)n1-2	D2 antagonist 65, D2 ag-2 58 | D3 ag inconclusive | D2 ag-3 inactive
CCNCC(O)c1cccc(O)c1 (stereo not drawn)	D2 antagonist 32, D2 ag-2 36 | D3 ag inconclusive | D2 ag-3 inconclusive
COc1cccc(CN2CCN(c3ccc(F)cc3)CC2)c1OC	none (no result: D2 antagonist, D2 PAM-1, D2 ag-2)
N#CC(C#N)=Cc1ccc(O)c(O)c1	none
c1ccc(C2CC2)c(OCC2=NCCN2)c1	D2 antagonist 47 | D3 ag inactive | D2 ag-3 inactive
CC(C(N)=O)N1CC(c2ccccc2)CC1=O (stereo not drawn)	D2 ag-2 45 | D3 ag inactive | D2 ag-3 inactive
C[C@H]1CC[C@@]2(C)[C@@H](CC[C@@H]3[C@@H]2CC[C@]2(C)[C@@H](O)CC[C@@H]32)C1	D2 antagonist 69 | D3 ag inactive | D2 ag-3 inactive
COc1ccc(NC(=O)CCc2nc(C3=CCN(Cc4cccc(Cl)c4)CC3)no2)cc1OC	none (no result: D2 ag-1, D2 antagonist, D2 PAM-2)
